Growth data for 15 molecules are collected here from PubChem BioAssay (NCI).

Compounds without any hit were thinned out: in the full panel of roughly 83,000, 20% have a hit.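 Step 1: grow cells in 96-well plates. Step 2: add test compound at a single concentration. Step 3: incubate 48 h. Step 4: record percent growth.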 Values without a mark were called inactive. Active and inactive are the calls of the source. Rule for the calls: active = growth percent below 10; inactive = the rest.

Common to all, as to assay: NCI-60 one-dose screen, 48 h (100 = growth as untreated, 0 = no growth, -100 = all killed)
Common to all, as to conditions: 10 µM

The test system of test [1] is EKVX NSCLC.
Test [2] deals with SN12C renal.
The test system of test [3] is UO-31 renal.
Test [4] concerns TK-10 renal.
For test [5], the system named is ACHN renal.
The subject of test [6] is A498 renal.
Test [7] has as its system CCRF-CEM leukemia.
Test [8] deals with MOLT-4 leukemia.
For test [9], the system named is SR leukemia.
The subject of test [10] is CAKI-1 renal.

`CCN1Cc2c(/C=C/c3ccccc3)nc3ccc(OC)cc3c2N(c2cccc(Cl)c2)C1`: the growth was 66.9% in test [1]; 60.6% in [2]; 63.8% in test [3]; 101% in test [4]; 98% in [5]; 85.5% in test [6]. Also, the figures for the growth in [7], in test [8] and in [9] were 58.6%, 55.4% and 11.7%, respectively.
As to `Clc1cc2c(c(CSc3nc4ccccc4n4cccc34)c1)OCOC2`, the growth was 70.6% in test [1]; 81.5% in [2]; 74% in [3]; 79.4% in test [4]; 87.9% in test [5]; 102% in test [6]. Further, the results for the growth in test [7], in test [8] and in [9] were 93.7%, 94.8% and 29.2%, respectively.
`CC12O[C@H](C[C@@H](OC(=O)c3ccccc3)[C@H]1O)n1c3ccccc3c3c4c(c5c6ccccc6n2c5c31)C(=O)NC4=O`: the growth was 36.4% in test [1]; 33% in test [2]; -13.9% (active) in [3]; 7.3% (active) in test [4]; 39.4% in test [5]; -25.6% (active) in test [6]. Besides, the growth in test [7] is 64%; in test [8], 64.3%; in test [9], 50.3%.
On to `CC(C)=CCc1cc(O)cc2c1OC(C=C(C)C)C1=C2C(=O)C2=C(NCCS2(=O)=O)C1=O` (stereo not given), for which the growth in test [1] is -1.26% (active); in test [2], -59% (active); in test [3] it was 67.3%; in test [4], 106%; in test [5] it was 26.2%; in [6], 50.2%. The figures for the growth in [7], in test [8] and in test [9] were 1.9% (active), -34.5% (active) and 1.49% (active), respectively.
With `CN(C)c1ccc(-c2cc(-c3cccc(NS(C)(=O)=O)c3)nc(N)c2C#N)cc1`, the growth in test [1] was 17.3%; in test [2], 37.9%; in test [3], 11.2%; in [4] it was 42.1%; in test [5], 26.1%; in [7], 15.9%. The growth in [8] was 24.3%; in test [9], 9.27% (active).
Regarding `ClCC#CCSc1ncnc2c1ncn2CC#CCCl`, the growth in test [1] was 10.5%; in [2], 20.2%; in [3], 2.36% (active); in test [4], 71.1%; in [5], 11.7%; in [7] it was 14.9%. Besides, in [8], the growth was 15.4%.
As to `S=c1[nH]ccn1-c1c(Cl)cccc1Cl`, the growth in test [1] is 103%; in test [2] it was 92.6%; in [3] it was 91%; in [4], 112%; in [5], 101%; in [6] it was 116%. The growth was 106% in [8] and 104% in test [9].
`COc1ccc(OC)c(/C=C/c2nnc(Nc3ccc(Cl)cc3)o2)c1`: the growth is 68.1% in test [1]; 44.9% in [2]; 4.98% (active) in test [3]; 39.1% in test [4]; 32.6% in test [5]; 90.1% in test [7]. Also, the growth was 89.7% in test [8] and 78.9% in test [9].
As for `O=C(Nc1ccc(Cl)c([N+](=O)[O-])c1)Nc1nc2ccccc2s1`, the growth in test [1] was 76.3%; in [2], 65.1%; in [3], 83.8%; in test [4] it was 112%; in [5], 81.8%; in test [6], 85.7%. Also, the growth in test [7] is 49.2%; in test [8] it was 79.7%; in test [9], 113%.
As to `CC1(C)OC2=C(CC1Br)C(=O)C(=O)c1ccccc12` (stereo not given), the growth is -40.1% (active) in [1]; -75.4% (active) in [2]; -22.6% (active) in test [4]; -91.7% (active) in [5]; -62.2% (active) in test [10]; 101% in [6]. Moreover, the growth is -25.6% (active) in [8] and 15.9% in test [9].
`O=C(NC(Cc1ccc(O)cc1)C(=O)N=Nc1c(O)[nH]c2ccccc12)c1ccccc1` (stereo not given): the growth was 97.3% in [1]; 97.6% in [2]; 74.9% in test [3]; 97.7% in test [4]; 98.9% in [10]; 109% in test [6]. For the same molecule, the growth in test [7] was 89.6%; in test [8] it was 92.1%; in test [9] it was 92.7%.
`OCC1OC(n2cnc3c(N/N=C\c4ccccn4)ncnc32)C(O)C1O` (stereo not given): the growth is 7.34% (active) in test [1]; 18.9% in [2]; -23.5% (active) in test [3]; 42.1% in [4]; 16.8% in test [7]; 20.3% in test [9].
As for `CCN(CC)CCCOCCCNc1cc(OC)cc2cccnc12`, the growth was 96.4% in [1]; 95.7% in test [3]; 137% in [4]; 97.5% in test [5]; 103% in [10]; 72% in [6]. Also, the growth in test [7] is 90.9%; in test [8], 105%; in [9], 100%.
For `CCN(CC)CCNc1ccc(CO)c2oc3cc(Cl)ccc3c(=O)c12`, the growth in test [1] is 88.7%; in test [3], 54.4%; in [4] it was 82.7%; in test [5], 60.9%; in test [10] it was 87.3%; in test [6], 50.9%. Also, the growth is 66.6% in test [7], 62.3% in [8] and 50.1% in [9].
As to `COc1cc2c(cc1OCCCCCCN1CCN(CC(=O)Nc3ccc(Cl)cc3C(=O)c3ccccc3Cl)CC1)N=CC1CCCN1C2=O` (stereo not given), the growth was -93.2% (active) in test [1]; -90.2% (active) in test [2]; -98.8% (active) in test [4]; -100% (active) in test [5]; -98.8% (active) in test [10]; -66.3% (active) in [7]. In addition, the growth is -64% (active) in [8] and -70.2% (active) in test [9].
